TDP1 cell noCPT: qHTS for Inhibitors of human tyrosyl-DNA phosphodiesterase 1 (TDP1): qHTS in cells in absence of CPT; DT40 Tdp1-/- hTDP1 cells, no CPT, ATP luminescence, 48 h; 420,000 tested, 15% active; Potency, µM (highest dose often 46.2 µM), usual class: inhibitors; further: nearly all actives have a fitted effect of over 55% in size
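Stably hTDP1-transfected Tdp1-null chicken DT40 cells were treated with library compounds minus camptothecin and grown for at least 48 hr at 37 °C, after which cellular ATP was quantified by luminescence.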
IL1B secr inh: inhibitors of inflammasome signaling (IL-1 beta secretion); THP-1 LPS/ATP IL-1B secretion, AlphaLISA, 16 h; hits give low values; activity change, % at 57.5 µM; 360,000 tested, 4.7% active; AID 743279; in the data active means activity change below about -50%; inconclusive means mostly about -30% to -49%
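Secreted IL-1B measured by AlphaLISA bead assay after 16 h compound exposure of THP-1 cells; compounds (final up to 57.5 uM) added 1 h before LPS (250 ng/mL) and ATP (1.25 mM) stimulation; lower signal means less secretion.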
DRD3 antagonist: D3 dopamine receptor (human) antagonism; AID 652054; P35462; 360,000 tested, 2.5% active; D3R cells, DiscoveRx beta-arrestin luminescence, antagonist mode; hits give low values; max response, negative = inhibition, %; in the data active means max response below about -50%; inconclusive means no clear call, values can overlap the other calls
Target sequence (P35462 whole entry, looked up): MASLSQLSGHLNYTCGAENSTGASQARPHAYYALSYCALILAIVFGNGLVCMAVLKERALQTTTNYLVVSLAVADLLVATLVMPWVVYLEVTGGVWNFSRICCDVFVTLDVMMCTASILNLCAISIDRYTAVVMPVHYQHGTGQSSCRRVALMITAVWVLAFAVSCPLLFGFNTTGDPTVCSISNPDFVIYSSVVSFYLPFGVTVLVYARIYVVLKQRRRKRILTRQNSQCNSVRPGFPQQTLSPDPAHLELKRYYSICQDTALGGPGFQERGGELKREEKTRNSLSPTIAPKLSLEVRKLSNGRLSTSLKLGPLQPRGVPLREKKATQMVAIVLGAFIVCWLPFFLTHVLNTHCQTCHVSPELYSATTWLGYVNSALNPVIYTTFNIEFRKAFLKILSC
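Cells expressing the human receptor were seeded at 1500 cells/well, incubated overnight at 37 degrees C in 5% CO2, then exposed to library compounds with dopamine controls for 90 minutes at 37 degrees C before luminescent detection.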
ClpP mod: qHTS Assay for Activators of ClpP | ATP-dependent Clp protease proteolytic subunit (Bacillus subtilis (strain 168)), P80244 | purified B. subtilis ClpP, FRET peptide cleavage, 20 min | Potency, µM (doses to about 57.5 µM) | 340,000 tested, 1.9% active | AID 651965, 2013; active means well fitted falling curve with a large enough effect; inconclusive means small, poorly fitted or top-dose-only effect; inactive means no such curve, though single readings can be large or run the other way; further: the source files actives as falling curves though it sought activators and does not explain the sign; nearly all actives have a fitted effect of over 65% in size
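ClpP 10 microg/mL final, pH 8 Tris/KCl buffer with BSA, glycerol, Tween-20; compound pinned in; FRET-FV substrate; RT 20 min; Ex320/Em430; ΔFRET vs ADEP 5.8 microM, DMSO, no enzyme.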
D3 ag: activates the human D3 dopamine receptor; P35462; D3R DiscoveRx beta-arrestin cells, luminescence, 90 min; max activation, %; 410,000 tested, 0.58% active; in the data active means max activation above about 30%
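Cells at 1500/well, incubated overnight, then treated with pinned compounds (dopamine as control) for 90 min at 37 degrees C. DiscoveRx reagent added for 30 - 60 minutes at room temperature; luminescence read.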
DT40 TDP1 CPT: DT40-hTDP1 cell growth loss with CPT. 420,000 tested, 12% active. Potency, µM (doses to about 46.2 µM), most hits filed as inhibitors. AID 686979. chicken DT40 Tdp1-/-;hTDP1 cells + 20 nM CPT, ATP luminescence, 48 h; further: nearly all actives have a fitted effect of over 55% in size
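Chicken DT40 Tdp1-/- cells stably complemented with human TDP1 were seeded at 400 cells/well in medium containing 20 nM camptothecin, exposed to pin-transferred compounds, and grown at 37 °C for at least 48 hr. Viability was read as ATP luminescence.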
Each line names hits and unclear results; the compound was inactive in the other large screens. Most compounds without a hit are left out; they make up all but 21% or so of the library. Unless noted, the call rests on the fitted dose curve; in most records, active means well fitted inhibition curve with a large enough effect; inconclusive means small, poorly fitted or top-dose-only effect; inactive means flat fitted curve, though single readings scatter.

Cc1cc(C)c2c(N)c(C(=O)Nc3cccc(C)c3C)sc2n1	TDP1 cell noCPT 16µM, D3 ag 92, DT40 TDP1 CPT inconclusive (no result: ClpP mod)
Nc1nc(Nc2ccccc2F)sc1C(=O)c1ccccc1	TDP1 cell noCPT inconclusive, DT40 TDP1 CPT 12µM
Cc1ccc(Cl)c(OCC(=O)NCC(c2cccs2)N2CCOCC2)c1 (configuration not stated)	TDP1 cell noCPT inconclusive, IL1B secr inh inconclusive, DT40 TDP1 CPT 26µM (no result: ClpP mod)
CCOC(=O)N1CCC(NC(=O)c2ccc3c(c2)N=C(C)c2ccccc2S3)CC1	TDP1 cell noCPT inconclusive, DT40 TDP1 CPT inconclusive
O=C(CN(Cc1ccccc1Cl)C(=O)c1csnn1)NCc1ccccc1	none (no result: ClpP mod)
CCOC(=O)c1[nH]c2c(c1Cc1ccccc1OC)C(=O)CC(c1ccc(OCC)cc1)C2 (configuration not stated)	TDP1 cell noCPT 9.2µM, DT40 TDP1 CPT 8.2µM (no result: IL1B secr inh, DRD3 antagonist)
O=C1/C(=C/c2cccc3ccccc23)CCCc2ccccc21	IL1B secr inh inconclusive
C/C(=N/NC(=O)CNC(=O)/C=C/c1ccco1)c1ccc(Cl)cc1	TDP1 cell noCPT inconclusive, ClpP mod 28.2µM, DT40 TDP1 CPT inconclusive
C[C@H](CO)N1C[C@H](C)[C@@H](CN(C)CC2CCOCC2)Oc2cc(C#Cc3ccccc3F)ccc2S1(=O)=O	TDP1 cell noCPT 9.2µM, ClpP mod inconclusive, DT40 TDP1 CPT 18µM
COc1cc2cc(CN(Cc3nnnn3Cc3ccccc3)CC3CCCO3)c(=O)[nH]c2cc1OC (configuration not stated)	TDP1 cell noCPT inconclusive, ClpP mod 28µM, DT40 TDP1 CPT inconclusive
Nc1nc(Nc2ccccc2F)nc(N2CCOCC2)c1[N+](=O)[O-]	none
Cc1cccc(C)c1NC(=O)CN(C)C(=O)c1cccc(S(=O)(=O)N2CCN(c3ccc(F)cc3)CC2)c1	TDP1 cell noCPT 7.3µM, DT40 TDP1 CPT 12µM
O=[N+]([O-])c1ccc(S(=O)(=O)NCCS(=O)(=O)N2CCN(c3ccccc3)CC2)cc1	TDP1 cell noCPT 16.4µM, DT40 TDP1 CPT inconclusive
CN1C=CC(=O)[C@@H](O)[C@H]1c1ccccc1Br	none
CCCC(=O)Nc1nnc(SCC)s1	none
O=C(CNc1ccccc1)N/N=C/c1c(O)ccc2ccccc12	TDP1 cell noCPT 6.5µM, DT40 TDP1 CPT 10µM
O=c1c2sc3ccccc3c2n(Cc2ccc(F)cc2Cl)c(=O)n1Cc1ccccc1	TDP1 cell noCPT inconclusive, DT40 TDP1 CPT inconclusive (no result: IL1B secr inh, DRD3 antagonist)
Cc1nc2c(-c3ccccc3)c(C)nn2c(C)c1CCC(=O)Nc1ccccc1F	TDP1 cell noCPT inconclusive, DT40 TDP1 CPT 18µM (no result: IL1B secr inh, DRD3 antagonist)
O=C(c1ccccc1)N1C(=O)C(c2ccccc2)Oc2ccccc21 (configuration not stated)	none
C=CCC[C@H](Cc1ccc(F)cc1)C(=O)OC[C@@H](Cc1c[nH]c2ccccc12)NC(=O)[C@H](CC=C)CC(=O)N(CCO)Cc1ccccc1	TDP1 cell noCPT inconclusive, IL1B secr inh inconclusive, DT40 TDP1 CPT 18.4µM
Nc1cccc(Nc2nc(OC(C(F)(F)F)C(F)(F)F)nc(OC(C(F)(F)F)C(F)(F)F)n2)c1	TDP1 cell noCPT 23.1µM, IL1B secr inh -89.3, DT40 TDP1 CPT 20.6µM
O=C(NCCS(=O)(=O)c1ccc(Br)cc1)c1ccc(Cl)cc1	none
Cc1ccccc1C(=O)N1CCN(c2ccc([N+](=O)[O-])c(NCc3ccco3)c2)CC1	TDP1 cell noCPT inconclusive, DT40 TDP1 CPT inconclusive
COC(=O)c1cc(N=Nc2sc(N)nc2C)cc(C(=O)OC)c1	TDP1 cell noCPT 13µM, DT40 TDP1 CPT inconclusive
O=C(Cc1csc2nc(-c3ccccc3)cn12)NCc1ccc(F)cc1	none (no result: IL1B secr inh, DRD3 antagonist)
CCOc1ccc(-n2c(C)cc(/C=N/Nc3nc(C)cc(=O)[nH]3)c2C)cc1	TDP1 cell noCPT 12µM, DT40 TDP1 CPT 16µM (no result: ClpP mod)
CC(C)c1ccc(OCc2nc(-c3ccccn3)no2)c(Br)c1	IL1B secr inh -53.9

From PubChem BioAssay
